Data as given in PubChem BioAssay (NCATS).
A number with no mark means an inactive call. Results filed as inconclusive are left out. Active and inactive are the calls of the source. Unless noted, calls come from the whole dose curve.

Tests used:
[1] = biological target: Lysosomal acid glucosylceramidase (Homo sapiens) (UniProt P04062); assay: Glucocerebrosidase-p2 (AID 348; in the data active = potency below about 10 µM; note: potency is the fitted concentration of half-maximal effect); conditions: purified GBA, blue fluorogenic substrate, 40 min
Method in brief: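 Normal human glucocerebrosidase (0.2 nM) with blue fluorogenic substrate (80 uM final) in citrate/phosphate pH 5.9 with 10mM sodium taurocholate, 0.01% tween-20; 40 min RT, NaOH/glycine stop; fluorescence Ex 365/Em 440; AC50 from a titration from 0.6 nM upwards.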

[2] = NFAT Signaling Pathway (AID 444; active = well fitted curve in either direction with a large enough effect, not every such curve was filed as active;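 note: carbachol stimulus at about its EC50 of 1 µM final; % is set by controls: 0 for no effect and ±100 for the full control effect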); conditions: Jurkat NFAT-bla M1, carbachol, beta-lactamase ratio, 5 h; at 7.69 µM (top of the series) unless noted
Method in brief: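 Read-out: CCF4 FRET ratio (460 nm/530 nm) after 1 h RT dye loading, used for %activity and AC50 from titration series. Cells: Jurkat NFAT-β-lactamase/M1 line, treated with compound plus 1 uM carbachol for 5 h, 37 °C.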

[3] = biological target: Glucocorticoid receptor (Homo sapiens) (UniProt P04150); assay: GR-GFP Redistribution (AID 450;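 active = compounds whose dose series gives a full or clear partial fitted curve of increased nuclear translocation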; note: potency is the fitted concentration of half-maximal effect); conditions: U2OS GR-GFP nuclear translocation, laser cytometry, 2 h
[4] = biological target: Glucocorticoid receptor (Homo sapiens) (UniProt P04150); assay: GR-EFC Redistribution (AID 451); conditions: CHO-K1 GR-EFC translocation, beta-gal luminescence, 2 h; note: potency is the fitted concentration of half-maximal effect
Method in brief: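 Translocation of GR-ED fusion to nuclear EA restores b-gal, read by luminescence after 1 h room-temperature detection. Engineered CHO-K1 biosensor cells, 1,000/well, exposed 2 h at 37 C to titrations up to 46 uM final.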

[5] = biological target: Mitogen-activated protein kinase 10 (Mus musculus) (UniProt Q61831); assay: JNK3 AlphaScreen Assay (AID 530; active = well fitted curve in either direction with a large enough effect, not every such curve was filed as active;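 note: kinase came from lysate of stimulated human HepG2 cells; signal reports phosphorylation of biotinylated GST-cJun 1-79 at Ser73 with 10 µM ATP; % is set by controls: 0 for no effect and ±100 for the full control effect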); conditions: JNK3 lysate, c-Jun phosphorylation; series mostly up to 11.4 µM
Method in brief: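 qHTS titrations with 15 min compound pre-incubation before adding ATP (10 uM final). Read-out: AlphaScreen of Ser73-phosphorylated biotin-GST-cJun using HepG2 lysate JNK3 activated by IL-1β and TNFα.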

[6] = biological target: 3',5'-cyclic-AMP phosphodiesterase 4B (Homo sapiens) (UniProt Q07343); assay: qHTS Assay for Inhibitors of PDE-IV (AID 607; active = well fitted activation curve with a large enough effect in the main read-out, with a control signal flat, not every such curve was filed as active; note: % of control where 0% means no effect); conditions: HEK293 ACTOne CNG channel cells, membrane potential fluorescence; series mostly up to 22.9 µM
Method in brief: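 The readout is membrane depolarisation from a cAMP-sensing CNG channel, detected with a potential dye at ex 535/em 590. Cells were HEK293-derived (endogenous PDE-IV) at 1000 cells/well, titrated up to 22.9 uM final.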

[7] = Stat Signaling Pathway (AID 446; active = well fitted curve in either direction with a large enough effect, not every such curve was filed as active;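 note: ME-180 cervical cancer cells given 40 pM IL-6 alongside compound; SIE-controlled beta-lactamase reporter measured as 460/530 nm FRET emission ratio; % is set by controls: 0 for no effect and ±100 for the full control effect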); conditions: ME-180 SIE beta-lactamase reporter, IL-6 stimulated, 5 h; at 7.69 µM (top of the series) unless noted
Method in brief: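 Emission at 460 and 530 nm (excitation 405 nm) reports SIE-controlled beta-lactamase in ME-180 cells. Cells received compound with 40 pM IL-6 for 5 hrs at 37 C; data scaled between 300 pM IL-6 and 125 nM JAK-inhibitor controls.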

[8] = biological target: Cytochrome P450 1A2 (Homo sapiens) (UniProt P05177); assay: p450-cyp1a2 (AID 410); conditions: recombinant CYP1A2, luciferin-ME demethylation, luminescence; series mostly up to 11.4 µM; note: potency is the fitted concentration of half-maximal effect
Method in brief: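 O-Demethylation of luciferin 6' methyl ether by human CYP1A2 is monitored as luciferase luminescence. Substrate sits at Km (100uM); enzyme is 20nM. Values are scaled to 57 uM furafylline as maximal inhibition.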

[9] = biological target: Cytochrome P450 3A4 (Homo sapiens) (UniProt P08684); assay: qHTS Assay for Activators of Cytochrome P450 3A4 (AID 885; active = well fitted activation curve with a large enough effect; note: nearly all actives have a fitted effect of over 65% in size); conditions: recombinant CYP3A4, Luciferin-PPXE luminescence, 60 min; series mostly up to 11.4 µM
Method in brief: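 Activators are scored by enhanced luminescence from CYP3A4 conversion of luciferin-PPXE (25uM, equal to KM) to luciferin, after 60 min at RT with an NADPH-regenerating system.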

[10] = qHTS Assay for Identification of Small Molecule Agonists for Hypoxia Response Element Signaling Pathway (AID 914; active = well fitted activation curve with a large enough effect in the signal ratio, with a control signal flat, not every such curve was filed as active; the % refers to the signal ratio; note: potency is the fitted concentration of half-maximal effect); conditions: ME-180 (cervical carcinoma) HRE-bla reporter, beta-lactamase ratio, CoCl2, 17 h; activation: stronger effect = higher value
Method in brief: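 Positive modulation of EC50 CoCl2-induced hypoxia response element signaling is measured in ME-180 cells with a beta-lactamase reporter. Compounds are titrated, incubation runs 17 hours, and %Activity derives from the blue/green ratio.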

Lysosomal acid glucosylceramidase (Homo sapiens), sequence (P04062 whole entry, looked up): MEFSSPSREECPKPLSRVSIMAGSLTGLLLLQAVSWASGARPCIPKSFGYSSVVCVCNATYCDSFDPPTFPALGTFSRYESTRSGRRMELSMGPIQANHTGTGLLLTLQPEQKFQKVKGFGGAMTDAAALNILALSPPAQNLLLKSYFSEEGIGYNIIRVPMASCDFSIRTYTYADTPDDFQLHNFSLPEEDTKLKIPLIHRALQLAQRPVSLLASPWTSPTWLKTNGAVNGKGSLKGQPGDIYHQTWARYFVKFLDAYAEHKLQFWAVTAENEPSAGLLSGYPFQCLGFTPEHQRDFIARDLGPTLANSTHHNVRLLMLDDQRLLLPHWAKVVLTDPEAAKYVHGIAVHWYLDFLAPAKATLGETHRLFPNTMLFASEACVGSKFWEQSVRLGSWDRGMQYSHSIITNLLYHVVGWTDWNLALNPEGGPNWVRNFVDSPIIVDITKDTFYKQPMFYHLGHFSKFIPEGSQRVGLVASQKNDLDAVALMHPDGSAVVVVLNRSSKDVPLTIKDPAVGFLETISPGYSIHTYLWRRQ
Cytochrome P450 1A2 (Homo sapiens), sequence (P05177 whole entry, looked up): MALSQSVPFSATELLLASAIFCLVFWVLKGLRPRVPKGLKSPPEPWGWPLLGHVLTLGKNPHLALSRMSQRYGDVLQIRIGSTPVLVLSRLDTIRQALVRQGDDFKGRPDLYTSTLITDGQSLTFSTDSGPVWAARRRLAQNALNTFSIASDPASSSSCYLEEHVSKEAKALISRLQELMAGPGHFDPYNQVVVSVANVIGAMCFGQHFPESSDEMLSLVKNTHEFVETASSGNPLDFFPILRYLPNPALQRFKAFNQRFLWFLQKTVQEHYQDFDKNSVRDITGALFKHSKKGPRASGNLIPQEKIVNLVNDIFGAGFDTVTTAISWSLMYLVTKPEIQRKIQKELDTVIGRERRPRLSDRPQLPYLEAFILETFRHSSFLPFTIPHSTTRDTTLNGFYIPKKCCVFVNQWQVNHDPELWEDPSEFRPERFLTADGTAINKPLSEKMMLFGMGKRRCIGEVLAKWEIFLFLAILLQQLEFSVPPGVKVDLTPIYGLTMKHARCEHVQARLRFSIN
3',5'-cyclic-AMP phosphodiesterase 4B (Homo sapiens), sequence (Q07343 whole entry, looked up): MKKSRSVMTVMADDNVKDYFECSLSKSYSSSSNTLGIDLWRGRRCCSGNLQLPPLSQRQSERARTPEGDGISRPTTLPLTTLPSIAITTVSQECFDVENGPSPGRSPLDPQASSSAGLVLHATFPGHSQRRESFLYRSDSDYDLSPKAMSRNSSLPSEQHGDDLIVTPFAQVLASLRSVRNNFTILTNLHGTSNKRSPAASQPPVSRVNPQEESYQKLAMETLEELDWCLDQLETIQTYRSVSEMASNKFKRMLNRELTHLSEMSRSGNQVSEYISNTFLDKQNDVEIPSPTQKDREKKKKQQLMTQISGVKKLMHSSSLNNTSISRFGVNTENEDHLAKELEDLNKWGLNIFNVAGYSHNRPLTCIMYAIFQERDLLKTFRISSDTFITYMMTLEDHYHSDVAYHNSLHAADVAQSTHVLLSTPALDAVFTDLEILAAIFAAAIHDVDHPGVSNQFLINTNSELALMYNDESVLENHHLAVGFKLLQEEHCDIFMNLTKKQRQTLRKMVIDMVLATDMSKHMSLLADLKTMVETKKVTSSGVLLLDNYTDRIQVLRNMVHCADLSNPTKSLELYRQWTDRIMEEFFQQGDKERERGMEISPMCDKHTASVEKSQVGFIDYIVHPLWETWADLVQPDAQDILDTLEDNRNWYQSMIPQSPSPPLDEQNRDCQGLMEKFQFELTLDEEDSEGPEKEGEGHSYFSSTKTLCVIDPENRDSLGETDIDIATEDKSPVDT
Glucocorticoid receptor (Homo sapiens), sequence (P04150 whole entry, looked up, the tested form may be a part): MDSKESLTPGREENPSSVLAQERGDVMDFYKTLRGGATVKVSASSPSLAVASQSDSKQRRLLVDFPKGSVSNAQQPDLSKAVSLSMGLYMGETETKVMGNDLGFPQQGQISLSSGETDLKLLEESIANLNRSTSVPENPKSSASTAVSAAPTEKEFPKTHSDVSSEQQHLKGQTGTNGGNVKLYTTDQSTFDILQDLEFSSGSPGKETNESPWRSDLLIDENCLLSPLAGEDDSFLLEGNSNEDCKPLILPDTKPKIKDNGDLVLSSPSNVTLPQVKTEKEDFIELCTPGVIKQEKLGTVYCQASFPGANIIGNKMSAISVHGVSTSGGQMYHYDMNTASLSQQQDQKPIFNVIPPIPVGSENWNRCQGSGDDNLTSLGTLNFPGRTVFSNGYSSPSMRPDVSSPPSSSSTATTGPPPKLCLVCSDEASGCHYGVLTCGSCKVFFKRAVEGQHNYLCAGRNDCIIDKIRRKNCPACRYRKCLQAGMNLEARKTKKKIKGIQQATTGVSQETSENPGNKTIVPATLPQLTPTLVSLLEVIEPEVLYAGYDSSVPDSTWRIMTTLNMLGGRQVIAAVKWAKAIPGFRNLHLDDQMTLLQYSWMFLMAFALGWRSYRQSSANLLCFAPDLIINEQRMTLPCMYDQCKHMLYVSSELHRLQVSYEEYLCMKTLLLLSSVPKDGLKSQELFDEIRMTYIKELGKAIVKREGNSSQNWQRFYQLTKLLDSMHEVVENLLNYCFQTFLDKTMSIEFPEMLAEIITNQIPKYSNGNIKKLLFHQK
Cytochrome P450 3A4 (Homo sapiens), sequence (P08684 whole entry, looked up): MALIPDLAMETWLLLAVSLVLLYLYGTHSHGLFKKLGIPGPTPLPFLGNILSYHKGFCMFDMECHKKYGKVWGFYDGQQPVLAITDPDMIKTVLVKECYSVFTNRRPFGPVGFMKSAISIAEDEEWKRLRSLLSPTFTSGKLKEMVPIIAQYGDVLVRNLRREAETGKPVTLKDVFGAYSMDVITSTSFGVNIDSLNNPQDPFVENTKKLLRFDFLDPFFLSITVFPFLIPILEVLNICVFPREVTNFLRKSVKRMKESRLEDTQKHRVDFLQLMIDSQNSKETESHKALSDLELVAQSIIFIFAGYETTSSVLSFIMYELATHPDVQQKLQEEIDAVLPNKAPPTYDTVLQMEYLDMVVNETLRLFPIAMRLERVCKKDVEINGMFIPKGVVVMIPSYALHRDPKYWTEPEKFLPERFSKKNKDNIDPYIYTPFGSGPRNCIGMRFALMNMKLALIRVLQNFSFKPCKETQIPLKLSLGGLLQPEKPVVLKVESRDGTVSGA

Compound: Cc1c(O)c(Br)c(C)c(O)c1Br (tested in a mixture with another compound)
- Potency [1]: > 11.4 µM
- activity change, negative = inhibition [2]: -77.8% (active)
- Potency [3]: > 46 µM
- Potency [4]: > 9.22 µM
- Potency [5]: inactive
- Potency [6]: inactive

Compound: O=C(O)CN1C(=O)O[C@@H](c2ccccc2)C1=O
- Potency [1]: > 11.4 µM
- activity change, negative = inhibition [2]: 11.5%
- activity, negative = inhibition [7]: -12.2%
- Potency [3]: > 46 µM
- Potency [4]: > 9.22 µM
- Potency [5]: inactive
- Potency [6]: inactive

Compound: O=c1c(-c2ccccc2)nc2cnc(N3CCOCC3)nc2n1-c1ccccc1
- Potency [1]: > 11.4 µM
- Potency [8]: 12.6 µM (active)
- Potency [3]: > 9.22 µM
- Potency [4]: > 46 µM
- Potency [6]: inactive
- Potency [9]: inactive
- Potency [10]: 3.16 µM (active)

Compound: O=c1c(-c2cc(F)cc(F)c2)nc2cnc(N3CCNCC3)nc2n1CCc1ccccc1
- Potency [1]: > 11.4 µM
- Potency [8]: 20 µM (active)
- Potency [3]: > 9.22 µM
- Potency [4]: > 46 µM
- Potency [6]: inactive
- Potency [10]: 3.16 µM (active)

Compound: O=c1c(-c2ccccc2)nc2cnc(N3CCNCC3)nc2n1Cc1ccc(F)cc1
- Potency [1]: > 11.4 µM
- Potency [8]: 20 µM (active)
- Potency [3]: > 9.22 µM
- Potency [4]: > 46 µM
- Potency [6]: inactive
- Potency [9]: inactive
- Potency [10]: 3.16 µM (active)

Compound: O=C(O)c1[nH]c(=O)[nH]c(=O)c1CN1CCCCC1
- Potency [1]: > 11.4 µM
- activity change, negative = inhibition [2]: 9.91%
- activity, negative = inhibition [7]: -5.07%
- Potency [3]: > 46 µM
- Potency [4]: > 9.22 µM
- Potency [5]: inactive
- Potency [6]: inactive
